tim10-1 inh: inhibits growth of tim10-1 mutant yeast; S. cerevisiae tim10-1 ts strain growth, BacTiter-Glo, 24 h; inhibition, % at 20 µM; 2.2% of 330,000 active; AID 463190;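 active = inhibition of at least 40%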;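 note: mutant grown at 25 °C; 0% = DMSO wells with yeast and 100% = wells holding no yeast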
tim23-1 inh: inhibits growth of tim23-1 mutant yeast. inhibition, % at 20 µM. 1.3% of 330,000 active. S. cerevisiae tim23-1 growth, BacTiter-Glo luminescence, 24 h;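 active = growth inhibition of the mutant yeast at or above 50%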;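 note: temperature-sensitive mutant grown at 25 °C; plate controls were DMSO-treated mutant yeast for no effect and medium wells lacking yeast for full effect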
MPTP inh: blocks calcium-induced mitochondrial swelling; isolated mouse mitochondria, Ca2+ swelling absorbance, 30 min; inhibition, % at 10 µM; 1.4% of 360,000 active; AID 602449;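 active = inhibition of 50% or more, scaled per plate between neutral and stimulator controls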;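 note: 0% = DMSO wells given calcium and 100% = 1 mM EGTA wells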
Mdm2 MdmX PPI: disrupts the human Mdm2-MdmX interaction. O15151+Q00987. SaOS-2 split-luciferase Mdm2/MdmX complementation, luminescence. inhibition, % at 8 µM. 3% of 330,000 active. AID 485346;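 active = inhibition of at least 50% at 8 µM in the primary screen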
Target sequence (O15151 whole entry, looked up): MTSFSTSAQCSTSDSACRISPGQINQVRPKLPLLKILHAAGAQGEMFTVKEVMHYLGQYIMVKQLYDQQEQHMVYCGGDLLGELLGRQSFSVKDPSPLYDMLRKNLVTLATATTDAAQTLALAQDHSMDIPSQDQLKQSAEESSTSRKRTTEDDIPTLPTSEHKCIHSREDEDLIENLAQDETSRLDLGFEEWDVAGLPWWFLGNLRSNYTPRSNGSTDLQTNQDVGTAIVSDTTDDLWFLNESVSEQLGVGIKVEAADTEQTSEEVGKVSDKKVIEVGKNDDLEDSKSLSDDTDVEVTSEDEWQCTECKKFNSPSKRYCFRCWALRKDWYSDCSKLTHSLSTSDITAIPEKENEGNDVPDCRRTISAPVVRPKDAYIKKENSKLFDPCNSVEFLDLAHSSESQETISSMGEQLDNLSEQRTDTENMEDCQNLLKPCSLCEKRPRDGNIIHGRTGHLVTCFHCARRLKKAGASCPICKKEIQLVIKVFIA
Target sequence (Q00987 whole entry, looked up): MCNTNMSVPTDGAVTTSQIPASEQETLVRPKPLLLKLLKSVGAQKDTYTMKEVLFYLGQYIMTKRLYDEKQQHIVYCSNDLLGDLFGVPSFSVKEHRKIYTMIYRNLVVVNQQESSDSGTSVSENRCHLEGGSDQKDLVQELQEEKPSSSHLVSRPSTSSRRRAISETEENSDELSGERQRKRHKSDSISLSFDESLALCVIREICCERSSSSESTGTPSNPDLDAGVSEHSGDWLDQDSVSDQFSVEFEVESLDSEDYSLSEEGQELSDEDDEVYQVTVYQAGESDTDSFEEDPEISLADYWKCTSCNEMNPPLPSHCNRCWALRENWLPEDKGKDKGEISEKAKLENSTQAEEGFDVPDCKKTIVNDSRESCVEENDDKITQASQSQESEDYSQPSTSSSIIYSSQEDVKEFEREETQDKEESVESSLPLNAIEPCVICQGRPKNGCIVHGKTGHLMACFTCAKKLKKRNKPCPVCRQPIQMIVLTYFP
TIM10 inh: growth inhibitors of TIM10 yeast strain. inhibition, % at 10 µM. S. cerevisiae TIM10 strain growth, BacTiter-Glo luminescence, 24 h. 1.4% of 330,000 active;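 active = inhibition of 40% or more at the single tested concentration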;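 note: wild-type TIM10 isogenic control strain grown at permissive 25 °C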
tim10-1 conf: confirmation of tim10-1 mutant yeast growth inhibitors | shares compounds with tim10-1 inh | S. cerevisiae tim10-1 ts strain growth, BacTiter-Glo, 24 h | inhibition, % at 20 µM | 56% of 7,400 active;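 active = inhibition of yeast growth at or above a set limit in either of two repeat tests at 20 µM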;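 note: tim10-1 mutant grown at permissive 25 °C to find synthetic lethal compounds; 0% = DMSO yeast wells and 100% = medium wells without yeast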
* = called active by the depositor; . = not tested or not shown. Compounds with a hit are over-represented: about 6.3% of the library has one in this group of screens.

SMILES | tim10-1 inh | tim23-1 inh | MPTP inh | Mdm2 MdmX PPI | TIM10 inh | tim10-1 conf
O=C(CSCc1cccc(F)c1)N1CCN(c2ccccc2)CC1 | 42.7* | 23.4 | -0.8 | -86.6 | 11.3 | 14.6
CCOc1ccc(S(=O)(=O)N2CCN(CC(O)COc3cccc([N+](=O)[O-])c3)CC2)cc1 (stereo unspecified) | 43.9* | 19.5 | 1.1 | 12.8 | 28.0 | 8.3
CC(C)(C)C(=O)c1sc2nc(-c3cccs3)cc(C(F)(F)F)c2c1N | 38.3 | 32.5 | 3.4 | -4.1 | 6.6 | .
O=C(NCC1CCCCC1)c1cc(-c2cc(F)ccc2OCC2CCCO2)n[nH]1 (stereo unspecified) | . | . | 0.1 | . | . | .
O=C(c1cccs1)c1c[nH]cc1-c1ccccc1 | 51.6* | 29.2 | -0.3 | -2.9 | 28.1 | 38.2*
CCOC(=O)c1cc(CC)sc1NC(=O)c1ccc2c(c1)OCCO2 | 41.3* | 16.5 | 2.0 | -14.3 | 32.2 | 9.1
COc1ccc(C2=NOC(C(=O)NCc3ccc(F)cc3)C2)cc1OC (stereo unspecified) | 2.5 | 1.8 | -0.4 | 44.2 | 1.0 | .
COC1=C(Nc2ccc(OC)cc2)C(=O)c2ccccc2C1=O | 40.0* | 39.8 | 5.7 | -14.9 | 1.0 | 19.4
FC(F)Oc1ccc(/C=N/c2c(-c3ccc(OC(F)F)cc3)nc3n2CCS3)cc1 | 47.4* | 9.3 | 2.0 | 2.8 | 5.9 | 23.9
O=C(N/N=C\c1ccc(Cl)s1)C1COc2ccccc2O1 (stereo unspecified) | -1.4 | 40.9 | 1.6 | 29.9 | 25.5 | .
CCOC(=O)c1sc(NC(=O)/C=C/c2ccccc2)nc1C | 0.1 | -0.3 | 8.2 | -10.9 | 0.3 | .
CC(C)(C)NC(=O)NC(=O)COc1ccc(Br)cc1Br | 46.0* | 47.7 | 0.4 | -162.1 | 18.6 | 33.6*
O=C(NC1CCCCC1)C(c1cccs1)N(Cc1cccs1)C(=O)c1cccs1 (stereo unspecified) | 45.4* | 24.9 | 6.6 | 15.5 | 27.4 | 26.5*
O=c1[nH]c(CN2CCN(S(=O)(=O)c3ccc(Cl)cc3)CC2)nc2cc(Cl)ccc12 | 47.7* | 38.5 | -2.0 | 8.6 | 22.7 | 31.2*
Cn1nc(-c2ccc(Cl)cc2)c2cc(C(=O)N3CCN(C(=O)c4ccco4)CC3)sc21 | 41.2* | 33.1 | -0.8 | 22.3 | 23.8 | 4.7
CCOc1ccccc1N1CCN(C(=O)c2ccc(-c3ccc(OC(C)=O)cc3)cc2)CC1 | 40.6* | 37.9 | -0.9 | 18.9 | 15.6 | 22.9
CCOc1ccc2nc(N(CCCN(C)C)C(=O)c3ccc(S(=O)(=O)N4CCc5ccccc5C4)cc3)sc2c1 | 3.2 | -11.7 | 1.1 | 48.6 | 25.7 | .
CCN1C(=O)[C@@H]2[C@@H](c3ccc(-c4ccc(F)cc4)c(OC)c3)N3CCCC[C@@]3(C(=O)OC)[C@@H]2C1=O | 6.5 | 20.0 | -1.2 | 36.4 | 8.3 | .
COc1ccc(NC(=O)C[C@H]2C(=O)N(C3CCCCC3)C[C@@H]2C)cc1 | . | . | -0.5 | . | . | .
COc1ccc(/C=N/Nc2nc3ccccc3s2)cc1O | . | . | 0.1 | . | . | .
CCOC(=O)C1(C)CCCN(C(=O)c2ccccc2C(F)(F)F)C1 (stereo unspecified) | . | . | 0.8 | . | . | .
CCc1ccc(-c2csc(NC(=O)C3CC(=O)N(c4ccc5c(c4)OCCO5)C3)n2)cc1 (stereo unspecified) | 47.1* | 22.8 | 7.9 | 29.3 | 24.6 | 26.6
O=[N+]([O-])c1ccc(O)c(NC(=S)Nc2ccccc2)c1 | 47.6* | 35.3 | 7.8 | -22.4 | 37.8 | 26.8
COCCCNC(=O)c1cn(C)c(=O)c2c1c1ccccc1n2C | 16.5 | 12.2 | -0.9 | 12.4 | 3.5 | .
COc1cccc(N(C(=O)c2nc3nccc(C)n3n2)c2nc3ccccc3s2)c1 | 48.1* | 31.0 | 4.2 | -159.5 | 18.1 | 23.8
SMILES | tim10-1 inh | tim23-1 inh | MPTP inh | Mdm2 MdmX PPI | TIM10 inh | tim10-1 conf
CC(C)NC(=O)C(=O)Nc1ccc2c(c1)N(S(=O)(=O)c1cccs1)CCC2 | 43.2* | 35.0 | -1.3 | 5.2 | 25.7 | 21.3
Cc1ccc(C)c(OCCn2cc(/C=C(\C#N)C(=O)NCc3cccs3)c3ccccc32)c1 | 11.6 | 25.9 | 6.0 | -2.1 | 5.6 | .
Cc1cc2ncn(C(=O)c3c(-c4c(Cl)cccc4Cl)noc3C)c2cc1C | 10.8 | 5.7 | -1.5 | 8.0 | 4.5 | .
O=C(C1CCCN(S(=O)(=O)c2cccc3nsnc23)C1)N1CCc2ccccc21 (stereo unspecified) | 40.5* | 9.0 | 6.7 | 21.1 | 30.2 | 36.6*
OCc1ccc(-c2nn(Cc3ccccc3)c3ccccc23)o1 | 40.1* | 44.3 | -0.9 | -11.5 | 3.5 | 29.8*
COCCCNC(=O)c1c(N)n(/N=C/c2ccccn2)c2nc3ccccc3nc12 | 42.0* | 8.4 | -2.5 | 32.1 | 29.5 | 26.8
COc1cc2c(c(OC)c1OC)-c1ccc(NCc3ccccc3)c(=O)cc1C(NC(C)=O)CC2 (stereo unspecified) | . | . | -0.2 | . | . | .
O=[N+]([O-])c1c(Nc2ccccc2O)ccc2nonc12 | 13.6 | -3.0 | 0.3 | 5.5 | 3.3 | .
COc1ccc(/C=C/C(=O)c2ccccc2)c(OC)c1 | 43.6* | 20.0 | 1.1 | -33.9 | 22.4 | 25.4
COCCNC(=O)C1(C)CCCN(C(=O)c2ccc(N(C)C)cc2)C1 (stereo unspecified) | . | . | -1.6 | . | . | .
Cc1ccc(C)c(NC(=S)N/N=C2\CCc3ccccc32)c1 | 29.5 | 31.2 | 6.3 | 30.1 | 36.6 | .
Cc1ccc(C)c(-c2csc(Nc3ncccn3)n2)c1 | 15.9 | 2.7 | 0.1 | -4.0 | -7.5 | .
CC(=O)Nc1ccc(C(=O)N2CCCCC2c2cc(C(=O)NC(C)C)no2)cc1 (stereo unspecified) | . | . | -2.6 | . | . | .
COc1ccc(N=c2scc(-c3ccc(OC)cc3)n2CCO)cc1 | 40.7* | 40.6 | 2.4 | -15.3 | 9.1 | 25.1
COc1ccc(NC(=O)C2CCCN(c3ncnc4onc(-c5ccc(F)cc5)c34)C2)cc1 (stereo unspecified) | 42.2* | 31.6 | -0.5 | 16.2 | 4.5 | -7.1
O=c1[nH]c(-c2ccccc2)ncc1OCc1ccccc1 | . | . | 0.2 | . | . | .
CCOc1ccc(NC(=O)CN2CCN(c3ccc(F)cc3)CC2)cc1S(=O)(=O)N1CCCC1 | . | . | 0.7 | . | . | .
COc1ccc(OC)c(S(=O)(=O)NCC(c2ccco2)S(=O)(=O)c2ccccc2)c1 (stereo unspecified) | 43.4* | 11.0 | -0.6 | 21.9 | 3.4 | 37.7*
COc1ccc(CN(C)CCCn2cnc3c(SC)ncnc32)cc1OC | . | . | -1.4 | . | . | .
CCc1ccc(CNC(=O)c2ccc(NC(=O)C3=CSCCO3)cc2)cc1 | 43.5* | 28.8 | -2.4 | 16.3 | 8.4 | 13.9
CCN(CC)C(=O)C1=C(C)N(Cc2ccc(C(C)(C)C)cc2)C(=O)C(CC(=O)NCc2cccs2)C1 (stereo unspecified) | . | . | -1.5 | . | . | .
O=[N+]([O-])c1ccccc1SN(Cc1ccccc1)c1ccccn1 | 42.3* | 9.3 | 1.9 | -2.6 | 35.8 | 21.5
Cc1cc(C)n2c(SCc3ccc(Cl)cc3Cl)nnc2n1 | 10.5 | 26.2 | 3.6 | 8.0 | -14.0 | .
Cc1onc(-c2cccc(Cl)c2Cl)c1C(=O)O/N=C(\N)c1ccc([N+](=O)[O-])o1 | 44.1* | 39.9 | 2.8 | 47.8 | 38.2 | 2.5
O=C(Nc1ccc2c(c1)OCO2)c1cccc2c1C(=O)N(Cc1cccnc1)C2 | 42.9* | 19.9 | 1.5 | -0.7 | 35.2 | 33.6*
COc1ccc(-c2ccc([C@H]3[C@H]4C=CC[C@@H](C)[C@@H]4C(=O)N3Cc3ccccc3)c(F)c2)cc1 | 3.2 | 13.5 | -0.5 | 30.1 | 7.4 | .
